The record followed here is PubChem BioAssay (EPA / NIEHS).

Inconclusive results are not listed. Activity calls are given as the source filed them. The calls were made as follows, unless noted: active = hit-call score of the fitted dose curve at least 0.9, where 1 is the maximum; inconclusive = response in the unintended direction; inactive = score below 0.9.

Experiment [1] can be described thus: ATG_TAL_CIS: Attagene CIS-FACTORIAL HepG2 Assay for human TAL Basal Promoter (AID 2282966; active = hit-call score of the fitted dose curve at least 0.9, where 1 is the maximum; inactive = score below 0.9;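 also: background control endpoint measuring basal TAL promoter reporter mRNA not a specific factor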). To be noted: HepG2 Attagene cis-factorial TAL promoter reporter; actives raise or lower the signal. In a few lines: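 Steps: transfect HepG2 with multiple reporter transcription units; dose 24 h; isolate RNA, reverse-transcribe, PCR-amplify, label with 6-FAM, digest with HpaI; resolve by capillary electrophoresis. Bidirectional fitting against DMSO baseline.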

Experiment [2] in a line: ATG_TGFb_CIS: Attagene CIS-FACTORIAL HepG2 Assay for human Transforming Growth Factor (TGF) (AID 2282967; active = hit-call score of the fitted dose curve at least 0.9, where 1 is the maximum; inactive = score below 0.9). The note with it: HepG2 Attagene CIS TGFb reporter, mRNA transcription; actives raise or lower the signal. Summed up: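 Liver HepG2 line, cis-factorial reporter panel, 24 h dosing. Quantitation: RT-PCR products labeled with 6-FAM, cut with HpaI, resolved by capillary electrophoresis; DMSO-referenced bidirectional analysis.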

A short description of experiment [3]: ATG_VDRE_CIS: Attagene CIS-FACTORIAL HepG2 Assay for human Vitamin D Receptor Element (VDRE) (AID 2282968; active = hit-call score of the fitted dose curve at least 0.9, where 1 is the maximum; inactive = score below 0.9). The note with it: HepG2 VDRE cis-reporter transcription, actives raise or lower the signal. Summed up: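 Transiently transfected HepG2 cells carrying cis-regulated reporter transcription units were exposed for 24 h. Reporter mRNA was measured by RT-PCR with fluorescent labelling and capillary electrophoresis, and fitted in both directions against DMSO.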

Experiment [4] has as its target Steroid hormone receptor ERR1 (Homo sapiens) (UniProt P11474). The experiment can be described thus: ATG_ERRa_TRANS: Attagene TRANS-FACTORIAL HepG2 Assay for human Estrogen-Related Receptor alpha (ERRa) (AID 2282971). The note with it: HepG2 Attagene TRANS reporter, ERRa transactivation. Summed up:
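Signal gain relative to DMSO for an ERRa-Gal4 chimeric receptor, read as reporter mRNA by RT-PCR/capillary electrophoresis. Human HepG2 liver cells, transient multiplex reporter transfection, 24 h chemical exposure.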

For experiment [5], the target named is X-box-binding protein 1 (Homo sapiens) (UniProt P17861). The experiment can be described thus: ATG_Xbp1_CIS: Attagene CIS-FACTORIAL HepG2 Assay for human X-box Binding Protein 1 (XBP1) (AID 2282972; active = hit-call score of the fitted dose curve at least 0.9, where 1 is the maximum; inactive = score below 0.9). The note with it: HepG2 XBP1 cis-element reporter, Attagene multiplex; actives raise or lower the signal. In a few lines: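 HepG2, transient MRTU transfection (cis-promoter driven), 24 h compound exposure. Total RNA → oligo(dT) RT → PCR → 6-FAM labeling → HpaI cut → CE. Bidirectional fit vs DMSO.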
Sequence of X-box-binding protein 1 (Homo sapiens) (P17861 whole entry, looked up): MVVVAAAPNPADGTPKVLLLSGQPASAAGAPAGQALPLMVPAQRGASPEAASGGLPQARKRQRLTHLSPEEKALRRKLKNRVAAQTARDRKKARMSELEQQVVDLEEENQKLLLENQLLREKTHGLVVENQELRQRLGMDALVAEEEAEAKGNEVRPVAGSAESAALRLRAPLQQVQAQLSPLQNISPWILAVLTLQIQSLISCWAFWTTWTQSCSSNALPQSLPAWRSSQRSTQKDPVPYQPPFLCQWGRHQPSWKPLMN

A short description of experiment [6]: ATG_M_19_TRANS: Attagene TRANS-FACTORIAL HepG2 Assay for M19 Transcription Factor (Internal Marker) (AID 2282974). To be noted: HepG2 Attagene TRANS-FACTORIAL M19 internal marker reporter. Summed up: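 Measured here: internal-marker reporter transcript from HepG2 cells transfected with MRTUs, harvested at 24 h. cDNA PCR products were 6-FAM labelled by primer extension, cut with HpaI for 2 h at 37 C, and resolved by CE.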

A short description of experiment [7]: ATG_GAL4_TRANS: Attagene TRANS-FACTORIAL HepG2 Assay for GAL4 (Internal Marker) (AID 2282976). To be noted: HepG2 Attagene TRANS GAL4 internal marker reporter. Summed up: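 Liver HepG2 line bearing multiplexed GAL4-UAS reporter constructs; 24 h chemical treatment. Transcripts were quantified as fluorescent fragments on capillary electrophoresis after RT-PCR and HpaI cut, with activity fitted upward from DMSO.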

Experiment [8] has as its target Estrogen-related receptor gamma (Homo sapiens) (UniProt P62508). The experiment can be described thus: ATG_ERRg_TRANS: Attagene TRANS-FACTORIAL HepG2 Assay for human Estrogen-Related Receptor gamma (ERRg) (AID 2282977).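 Also: hits increase reporter signal over DMSO so potencies reflect activators.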 To be noted: HepG2 Attagene TRANS reporter, ERRg transactivation. Summed up: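 HepG2 cells transiently transfected with multiplexed GAL4-UAS reporter units driven by chimeric NR-Gal4 proteins; 24 h exposure. Reporter mRNA quantified by RT-PCR, fluorescent labelling, HpaI digestion and capillary electrophoresis; gain of signal vs DMSO.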

For experiment [9], the target named is Glucocorticoid receptor (Homo sapiens) (UniProt P04150). As to the kind of experiment: ATG_GR_TRANS: Attagene TRANS-FACTORIAL HepG2 Assay for human Glucocorticoid Receptor (GR) (AID 2282978).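 Also: activators score as hits since higher reporter transcript over DMSO is fitted.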 To be noted: HepG2 Attagene TRANS GR reporter, mRNA transcription. In a few lines:
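Measurement of GAL4-UAS-driven reporter mRNA in human HepG2 liver cells 24 h post-dosing, using RT-PCR with fluorescent labelling and capillary electrophoresis; the transfected constructs report exogenous NR-GAL4 chimera activity, fitted upward against DMSO.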

In experiment [10] the target is Bile acid receptor (Homo sapiens) (UniProt Q96RI1). As to the kind of experiment: ATG_FXR_TRANS: Attagene TRANS-FACTORIAL HepG2 Assay for Farnesoid X Receptor (FXR) (AID 2282979).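 Also: hits raise reporter mRNA above DMSO so AC50 marks FXR activation.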 To be noted: HepG2 Attagene TRANS FXR-GAL4 reporter transcription. In a few lines: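 After 24 h chemical treatment of transfected HepG2 cells, GAL4-UAS reporter transcripts driven by an exogenous FXR-GAL4 fusion were measured by RT-PCR and capillary electrophoresis. Increases over DMSO were fitted.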
Sequence of Bile acid receptor (Homo sapiens) (Q96RI1 whole entry, looked up, the tested form may be a part): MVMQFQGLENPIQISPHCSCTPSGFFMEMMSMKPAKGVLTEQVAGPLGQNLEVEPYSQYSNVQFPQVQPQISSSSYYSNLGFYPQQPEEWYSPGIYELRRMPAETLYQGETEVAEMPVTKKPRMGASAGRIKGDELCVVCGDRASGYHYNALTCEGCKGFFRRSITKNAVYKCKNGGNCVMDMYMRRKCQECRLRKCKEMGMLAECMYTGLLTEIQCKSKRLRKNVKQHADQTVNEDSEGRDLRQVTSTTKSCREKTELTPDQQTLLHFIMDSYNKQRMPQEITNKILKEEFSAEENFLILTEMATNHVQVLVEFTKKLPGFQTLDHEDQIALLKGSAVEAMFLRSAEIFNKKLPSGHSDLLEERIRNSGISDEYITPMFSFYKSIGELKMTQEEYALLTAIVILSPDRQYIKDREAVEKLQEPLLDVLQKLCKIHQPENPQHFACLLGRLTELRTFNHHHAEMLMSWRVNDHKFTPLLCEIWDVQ

Experiment [11] has as its target Oxysterols receptor LXR-alpha (Homo sapiens) (UniProt Q13133). As to the kind of experiment: ATG_LXRa_TRANS: Attagene TRANS-FACTORIAL HepG2 Assay for human Liver X Receptor alpha (LXRa) (AID 2282980). The note with it: HepG2 Attagene TRANS reporter, LXRa transactivation. In a few lines: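 In this multiplexed TRANS system, compounds act on HepG2 cells carrying GAL4-UAS reporter units and a receptor-GAL4 fusion for 24 h. Induced reporter RNA is amplified, fluorescently labelled and sized by capillary electrophoresis, with DMSO as baseline.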

The target of experiment [12] is Hepatocyte nuclear factor 4-alpha (Homo sapiens) (UniProt P41235). As to the kind of experiment: ATG_HNF4a_TRANS: Attagene TRANS-FACTORIAL HepG2 Assay for human Hepatocyte Nuclear Factor 4 alpha (HNF4a) (AID 2282982). To be noted: HepG2 HNF4a transactivation reporter, mRNA readout. Summed up: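 HepG2 cells transiently transfected with HNF4a-Gal4 chimera and GAL4-UAS reporter units, dosed for 24 h. Reporter mRNA measured by RT-PCR, fluorescent primer extension and capillary electrophoresis; gain-of-signal fitted relative to DMSO.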
Sequence of Hepatocyte nuclear factor 4-alpha (Homo sapiens) (P41235 whole entry, looked up, the tested form may be a part): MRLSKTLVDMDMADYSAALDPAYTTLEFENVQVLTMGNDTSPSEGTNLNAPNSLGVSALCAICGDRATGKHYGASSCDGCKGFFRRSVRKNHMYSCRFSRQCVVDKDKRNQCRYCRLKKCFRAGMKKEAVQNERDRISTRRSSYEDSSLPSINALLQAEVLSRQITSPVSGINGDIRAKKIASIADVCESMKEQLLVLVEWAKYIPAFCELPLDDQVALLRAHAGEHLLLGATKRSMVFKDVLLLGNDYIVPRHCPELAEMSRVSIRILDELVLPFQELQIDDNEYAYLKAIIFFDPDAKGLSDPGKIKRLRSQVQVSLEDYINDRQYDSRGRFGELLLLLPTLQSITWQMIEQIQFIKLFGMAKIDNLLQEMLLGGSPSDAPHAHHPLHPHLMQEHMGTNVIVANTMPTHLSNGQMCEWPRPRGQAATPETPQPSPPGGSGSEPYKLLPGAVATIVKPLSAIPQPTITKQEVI

Experiment [13] is described as follows: ATG_M_06_TRANS: Attagene TRANS-FACTORIAL HepG2 Assay for M06 Transcription Factor (Internal Marker) (AID 2282983).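 Also: reporter transcript level by RT-PCR then capillary electrophoresis fluorescence.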 To be noted: HepG2 Attagene TRANS M06 internal marker reporter. Summed up:
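Internal-marker background readout from a multiplexed TRANS reporter system in HepG2; 24 h dosing; mRNA induction quantified by RT-PCR plus capillary electrophoresis fluorescence; DMSO as negative control and baseline.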

The nature of experiment [14]: ATG_M_32_TRANS: Attagene TRANS-FACTORIAL HepG2 Assay for M32 Transcription Factor (Internal Marker) (AID 2282984).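 Also: transcript level of a background control reporter unit measured by RT-PCR and capillary electrophoresis.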 To be noted: HepG2 Attagene TRANS M32 internal marker reporter. Summed up: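 HepG2 cells transiently transfected with GAL4-UAS reporter units, dosed for 24 hours. Reporter mRNA quantified by RT-PCR, 6-FAM labelling, HpaI digestion and capillary electrophoresis; internal-marker signal fitted upward relative to DMSO.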

The target in experiment [15] is Transcriptional activator Myb (Homo sapiens) (UniProt P10242). The experiment can be described thus: ATG_Myb_CIS: Attagene CIS-FACTORIAL HepG2 Assay for human Myeloblastosis (Myb) Proto-Oncogene Transcription Factor (AID 2282986; active = hit-call score of the fitted dose curve at least 0.9, where 1 is the maximum; inactive = score below 0.9). To be noted: HepG2 Attagene CIS-FACTORIAL Myb reporter transcription; actives raise or lower the signal. In a few lines:
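Fluorescence signals from capillary electrophoresis of RT-PCR-amplified reporter cDNA give the read-out. Cells: HepG2 transfected with multiple cis-regulated reporter units. Exposure lasts 24 hours; DMSO defines baseline for gain or loss of signal.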

Experiment [16] addresses Nuclear respiratory factor 1 (Homo sapiens) (UniProt Q16656). The experiment can be described thus: ATG_NRF1_CIS: Attagene CIS-FACTORIAL HepG2 Assay for human Nuclear Respiratory Factor 1 (NRF1) Orphan Gene (AID 2282987; active = hit-call score of the fitted dose curve at least 0.9, where 1 is the maximum; inactive = score below 0.9). The note with it: HepG2 NRF1 cis-element reporter, Attagene multiplex; actives raise or lower the signal. In a few lines:
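Transcriptional reporter readout, one component of a 52-endpoint multiplexed HepG2 panel. Exposure 24 h; mRNA detected via RT-PCR and fluorescent capillary electrophoresis; fitting in both directions against DMSO.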

In experiment [17] the target is Estrogen receptor (Homo sapiens) (UniProt P03372). The experiment can be described thus: ATG_ERa_TRANS: Attagene TRANS-FACTORIAL HepG2 Assay for human Estrogen Receptor alpha (ERa) (AID 2282970). The note with it: HepG2 Attagene TRANS ERa GAL4 reporter, mRNA. Summed up:
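Multiplexed cell-based reporter format in HepG2: chimeric ERa-Gal4 protein drives GAL4-UAS reporter transcription. Fluorescent reporter mRNA quantified by capillary electrophoresis 24 hours after dosing; endpoint fitted as signal gain against DMSO.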

Experiment [18] concerns the target Oxysterols receptor LXR-beta (Homo sapiens) (UniProt P55055). The experiment can be described thus: ATG_LXRb_TRANS: Attagene TRANS-FACTORIAL HepG2 Assay for human Liver X Receptor beta (LXRb) (AID 2282981). To be noted: HepG2 Attagene TRANS GAL4-LXRb reporter, mRNA. Summed up:
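HepG2 cells transiently transfected with GAL4-UAS reporter units for chimeric NR-Gal4 proteins, dosed for 24 h. Reporter transcripts measured by RT-PCR and capillary electrophoresis; gain-of-signal fitting relative to DMSO.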

Experiment [19] has as its target Nuclear receptor subfamily 4 group A member 2 (Homo sapiens) (UniProt P43354). The experiment can be described thus: ATG_NURR1_TRANS: Attagene TRANS-FACTORIAL HepG2 Assay for human Nuclear Receptor Related Protein 1 (NURR1) (AID 2282985). The note with it: HepG2 Attagene TRANS reporter, mRNA readout. Summed up:
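HepG2 cells transiently transfected with NURR1-Gal4 chimera and GAL4-UAS reporter units; after 24 hr compound exposure, reporter mRNA quantified by RT-PCR and capillary electrophoresis; gain of signal fitted against DMSO.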

The target of experiment [20] is Nuclear receptor subfamily 1 group I member 3 (Homo sapiens) (UniProt Q14994). As to the kind of experiment: ATG_CAR_TRANS: Attagene TRANS-FACTORIAL HepG2 Assay for human Constitutive Androstane Receptor (CAR) (AID 2282969).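 Also: activators raise reporter mRNA above DMSO so AC50 marks induction.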 To be noted: HepG2 Attagene TRANS-FACTORIAL CAR reporter. Summed up:
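HepG2 cells transiently transfected with GAL4-UAS reporter units; TRANS format reads activity of exogenous chimeric NR-Gal4 protein. After 24 h dosing, reporter mRNA quantified by RT-PCR, 6-FAM labelling and capillary electrophoresis; gain of signal fitted against DMSO.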

Sequence of Transcriptional activator Myb (Homo sapiens) (P10242 whole entry, looked up): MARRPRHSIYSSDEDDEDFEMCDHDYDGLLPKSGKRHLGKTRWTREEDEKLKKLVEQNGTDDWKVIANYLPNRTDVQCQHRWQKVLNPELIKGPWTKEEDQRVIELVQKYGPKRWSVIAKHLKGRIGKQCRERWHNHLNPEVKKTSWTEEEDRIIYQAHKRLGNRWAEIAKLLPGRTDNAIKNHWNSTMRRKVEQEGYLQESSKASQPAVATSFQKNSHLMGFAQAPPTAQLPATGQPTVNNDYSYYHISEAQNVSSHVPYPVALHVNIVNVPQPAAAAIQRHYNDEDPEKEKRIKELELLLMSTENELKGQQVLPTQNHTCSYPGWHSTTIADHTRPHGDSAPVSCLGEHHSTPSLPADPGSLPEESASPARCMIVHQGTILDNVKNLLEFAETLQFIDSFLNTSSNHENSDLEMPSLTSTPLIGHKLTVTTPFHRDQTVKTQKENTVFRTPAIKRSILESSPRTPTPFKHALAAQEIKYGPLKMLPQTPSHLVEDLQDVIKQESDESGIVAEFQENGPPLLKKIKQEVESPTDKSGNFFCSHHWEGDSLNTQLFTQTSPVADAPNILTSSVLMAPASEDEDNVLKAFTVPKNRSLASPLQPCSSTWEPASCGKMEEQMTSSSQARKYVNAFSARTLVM
Sequence of Nuclear respiratory factor 1 (Homo sapiens) (Q16656 whole entry, looked up): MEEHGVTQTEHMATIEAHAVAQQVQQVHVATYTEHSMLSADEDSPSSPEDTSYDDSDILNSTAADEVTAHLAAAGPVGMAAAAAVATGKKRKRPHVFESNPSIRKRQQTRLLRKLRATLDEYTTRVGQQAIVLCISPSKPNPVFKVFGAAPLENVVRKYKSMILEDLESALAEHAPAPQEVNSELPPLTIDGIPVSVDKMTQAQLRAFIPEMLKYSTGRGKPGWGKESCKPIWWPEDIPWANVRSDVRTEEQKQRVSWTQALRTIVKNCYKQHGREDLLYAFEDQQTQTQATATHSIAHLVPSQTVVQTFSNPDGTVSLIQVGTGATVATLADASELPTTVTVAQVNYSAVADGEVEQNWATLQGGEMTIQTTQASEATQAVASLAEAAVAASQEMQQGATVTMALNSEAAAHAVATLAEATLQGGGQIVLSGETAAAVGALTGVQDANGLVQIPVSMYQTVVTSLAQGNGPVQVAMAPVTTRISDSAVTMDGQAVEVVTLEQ
Sequence of Nuclear receptor subfamily 4 group A member 2 (Homo sapiens) (P43354 whole entry, looked up, the tested form may be a part): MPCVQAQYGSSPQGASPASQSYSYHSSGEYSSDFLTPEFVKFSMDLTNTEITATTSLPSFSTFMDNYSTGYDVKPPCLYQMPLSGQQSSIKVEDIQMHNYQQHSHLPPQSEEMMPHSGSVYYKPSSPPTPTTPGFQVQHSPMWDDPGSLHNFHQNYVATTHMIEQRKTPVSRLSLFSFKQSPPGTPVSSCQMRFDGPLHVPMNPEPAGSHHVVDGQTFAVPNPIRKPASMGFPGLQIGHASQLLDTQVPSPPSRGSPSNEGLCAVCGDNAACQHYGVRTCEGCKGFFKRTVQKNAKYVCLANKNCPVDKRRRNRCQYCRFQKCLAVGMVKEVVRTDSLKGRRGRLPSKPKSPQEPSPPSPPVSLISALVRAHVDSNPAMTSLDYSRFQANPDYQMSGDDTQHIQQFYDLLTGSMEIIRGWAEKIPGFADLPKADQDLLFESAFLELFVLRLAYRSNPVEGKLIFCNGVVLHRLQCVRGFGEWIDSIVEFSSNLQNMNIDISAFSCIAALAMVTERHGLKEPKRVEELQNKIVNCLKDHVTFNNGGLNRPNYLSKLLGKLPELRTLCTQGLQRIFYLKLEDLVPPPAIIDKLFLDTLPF
Sequence of Oxysterols receptor LXR-beta (Homo sapiens) (P55055 whole entry, looked up, the tested form may be a part): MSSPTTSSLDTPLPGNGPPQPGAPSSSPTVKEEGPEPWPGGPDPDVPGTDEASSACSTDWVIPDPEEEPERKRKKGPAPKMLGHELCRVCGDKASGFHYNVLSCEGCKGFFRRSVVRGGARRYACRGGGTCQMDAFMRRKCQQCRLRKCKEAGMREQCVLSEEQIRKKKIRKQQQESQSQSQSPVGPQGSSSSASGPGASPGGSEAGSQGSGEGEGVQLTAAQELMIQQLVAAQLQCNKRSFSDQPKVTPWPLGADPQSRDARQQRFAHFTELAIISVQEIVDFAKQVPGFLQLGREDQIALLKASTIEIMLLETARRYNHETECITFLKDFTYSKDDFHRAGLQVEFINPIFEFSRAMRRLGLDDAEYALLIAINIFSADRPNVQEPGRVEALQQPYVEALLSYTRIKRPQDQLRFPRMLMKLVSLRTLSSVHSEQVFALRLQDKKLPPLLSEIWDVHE
Sequence of Steroid hormone receptor ERR1 (Homo sapiens) (P11474 whole entry, looked up, the tested form may be a part): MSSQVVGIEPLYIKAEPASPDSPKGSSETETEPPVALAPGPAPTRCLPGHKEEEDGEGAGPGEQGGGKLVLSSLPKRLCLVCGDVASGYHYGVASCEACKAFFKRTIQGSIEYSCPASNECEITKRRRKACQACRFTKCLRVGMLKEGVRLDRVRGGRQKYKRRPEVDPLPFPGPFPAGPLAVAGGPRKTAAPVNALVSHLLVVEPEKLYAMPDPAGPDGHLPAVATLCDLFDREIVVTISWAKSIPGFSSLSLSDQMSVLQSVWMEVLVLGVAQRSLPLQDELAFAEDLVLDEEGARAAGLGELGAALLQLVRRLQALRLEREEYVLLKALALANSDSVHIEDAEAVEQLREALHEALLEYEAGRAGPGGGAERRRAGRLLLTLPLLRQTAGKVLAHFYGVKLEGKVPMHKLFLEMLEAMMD
Sequence of Nuclear receptor subfamily 1 group I member 3 (Homo sapiens) (Q14994 whole entry, looked up, the tested form may be a part): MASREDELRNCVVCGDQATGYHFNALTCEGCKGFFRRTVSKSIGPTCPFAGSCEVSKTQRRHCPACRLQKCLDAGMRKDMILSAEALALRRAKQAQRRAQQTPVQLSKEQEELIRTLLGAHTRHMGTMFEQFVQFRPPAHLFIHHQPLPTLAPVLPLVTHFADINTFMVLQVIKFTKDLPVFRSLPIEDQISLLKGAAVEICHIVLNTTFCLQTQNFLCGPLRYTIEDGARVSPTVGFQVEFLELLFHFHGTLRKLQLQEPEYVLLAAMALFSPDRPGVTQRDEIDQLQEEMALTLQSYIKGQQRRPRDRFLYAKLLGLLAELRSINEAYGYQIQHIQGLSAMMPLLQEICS
Sequence of Oxysterols receptor LXR-alpha (Homo sapiens) (Q13133 whole entry, looked up, the tested form may be a part): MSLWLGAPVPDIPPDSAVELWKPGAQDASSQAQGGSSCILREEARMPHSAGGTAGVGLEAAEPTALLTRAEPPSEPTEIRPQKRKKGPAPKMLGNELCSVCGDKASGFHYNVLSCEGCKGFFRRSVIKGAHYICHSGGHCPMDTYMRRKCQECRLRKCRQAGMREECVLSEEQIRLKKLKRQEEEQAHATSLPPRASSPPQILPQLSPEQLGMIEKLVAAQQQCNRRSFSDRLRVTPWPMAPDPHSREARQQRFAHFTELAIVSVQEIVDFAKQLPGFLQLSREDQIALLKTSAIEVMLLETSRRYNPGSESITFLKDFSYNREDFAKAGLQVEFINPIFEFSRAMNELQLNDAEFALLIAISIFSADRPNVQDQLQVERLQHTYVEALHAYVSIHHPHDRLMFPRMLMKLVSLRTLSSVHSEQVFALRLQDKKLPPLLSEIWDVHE

Turning to `CCCCCCCCCCCC(=O)OC[C@@H](O)[C@H]1OC[C@H](O)[C@H]1O`, the compound was called inactive in experiment [1], in [2], in [3], in experiment [4], in experiment [5] and in experiment [6]. The call in experiment [7], in experiment [8], in experiment [9], in experiment [10], in [11] and in experiment [12] was inactive. Moreover, the compound was classed as inactive in experiment [13], in experiment [14], in experiment [15] and in [16].
As to `CC1CC(O)CC(C)(C)C1` (stereo not given), the call in [1], in experiment [2], in experiment [3], in experiment [4], in experiment [5] and in experiment [6] was inactive. For the same compound, the compound was called inactive in [7], in experiment [14], in experiment [15] and in experiment [16].
By AC50 is commonly meant the midpoint of the concentration-response curve, whichever way the signal moves. For the compound `CCCCCCCCCCCC(=O)OCC(O)CO` (stereo not given), the call in [1], in experiment [2], in experiment [3], in experiment [17], in [5] and in [7] was inactive. In addition, the outcome in [18], in experiment [13], in experiment [14], in experiment [15] and in [16] was inactive. Further, in experiment [19], the concentration at half-maximal activity (AC50) was 132 µM (active).
In the case of `Cc1cccc(Nc2ccccc2)c1`, the compound was classed as inactive in experiment [1], in experiment [2], in experiment [20], in experiment [13], in experiment [19] and in experiment [16]. The AC50 in [3] is 58.2 µM (active); in experiment [5] it was 133 µM (active); in experiment [15] it was 170 µM (active).
Regarding `Oc1ccc2cc(SSc3ccc4cc(O)ccc4c3)ccc2c1`, the compound was classed as inactive in experiment [1], in [2], in experiment [20], in experiment [7], in [10] and in experiment [18]. In addition, the call in experiment [12], in experiment [13], in experiment [14], in experiment [15] and in [16] was inactive. For the same compound, the concentration at half-maximal activity (AC50) is 27.6 µM (active) in experiment [3] and 40.2 µM (active) in experiment [5].
